Source: PubChem BioAssay
Only some compounds are listed: those with a hit (about 1.3% of all), similar ones and a draw of the others.
GALK inhibitor: qHTS Assay for Inhibitors of Human Galactokinase (GALK); P51570; Purified GALK, Kinase-Glo residual ATP luminescence; Potency, µM (top dose mostly 57.5 µM), for inactives: at the highest dose activity change, negative = inhibition, hits mostly inhibitors; 270,000 compounds, 0.007% hits; AID 1868, 2009; note: potency is the fitted concentration of half-maximal effect
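GALK at 5 nM final was combined with compound, 35 uM ATP and 100 uM galactose in HEPES pH8.0 with MgCl2 and DTT. The reaction ran one hour at room temperature before luminescent ATP detection.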
TrxR1 substrate: qHTS Assay for Substrates of Mammalian Selenoprotein Thioredoxin Reductase 1 (TrxR1): qHTS; AID 588456, 2011; purified TrxR1 substrate turnover, NADPH consumption readout; 390,000 compounds, 0.01% hits; Potency, µM (top dose mostly 114 µM), without a hit: at the top dose activity change, negative = substrate turnover; note: potency is the fitted concentration of half-maximal effect; nearly all actives have a fitted effect of over 50% in size
Target sequence (O89049 whole entry, looked up): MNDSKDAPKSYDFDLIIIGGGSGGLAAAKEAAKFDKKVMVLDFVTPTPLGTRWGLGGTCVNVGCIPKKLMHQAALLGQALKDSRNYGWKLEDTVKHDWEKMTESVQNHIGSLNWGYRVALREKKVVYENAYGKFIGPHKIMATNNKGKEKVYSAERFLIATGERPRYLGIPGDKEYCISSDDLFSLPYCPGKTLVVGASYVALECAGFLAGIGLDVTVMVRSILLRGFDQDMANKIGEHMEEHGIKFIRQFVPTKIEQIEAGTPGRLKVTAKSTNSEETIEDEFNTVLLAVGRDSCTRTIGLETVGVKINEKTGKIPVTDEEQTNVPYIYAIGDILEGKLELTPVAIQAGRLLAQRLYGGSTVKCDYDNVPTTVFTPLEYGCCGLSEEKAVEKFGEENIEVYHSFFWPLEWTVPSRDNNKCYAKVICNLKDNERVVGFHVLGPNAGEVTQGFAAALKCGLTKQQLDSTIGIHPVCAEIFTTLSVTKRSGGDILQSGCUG
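Rat TrxR1, dispensed at 90 nM, was prereduced with 400 uM NADPH (final) for 5 min at ~22 deg C, then incubated with compound 15 min before 400 uM selenite. A first-read NADPH fluorescence drop versus no-compound background flagged substrates.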
Pin1 inh: qHTS Assay to Find Inhibitors of Pin1. Peptidyl-prolyl cis-trans isomerase NIMA-interacting 1 (Homo sapiens), Q13526. Potency, µM (series often up to 115 µM), without a hit: top-dose activity, negative = inhibition, hits mostly inhibitors. 390,000 compounds, 0.009% hits. Pin1 FP peptide displacement, HiFluor488, 10 min; active = well fitted inhibition curve with a large enough effect in the polarisation, with a control signal flat, not every such curve was filed as active; inconclusive = small, poorly fitted or top-dose-only effect, or effect the other way, or a change in a side signal; inactive = no such curve, though single readings can be large or run the other way; the % refers to the polarisation; note: potency is the fitted concentration of half-maximal effect
Target sequence (Q13526 whole entry, looked up): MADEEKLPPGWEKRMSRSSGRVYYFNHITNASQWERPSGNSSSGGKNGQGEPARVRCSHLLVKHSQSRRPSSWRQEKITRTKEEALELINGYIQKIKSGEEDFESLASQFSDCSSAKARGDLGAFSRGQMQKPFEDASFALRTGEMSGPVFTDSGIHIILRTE
Giardia kill: Small Molecules that selectively kill Giardia lamblia: qHTS | AID 540267, 2011 | activity change, % at 7.66 µM, hits read low | 340,000 compounds, 0.15% hits | Giardia lamblia trophozoite viability; in the data active = activity change below about -80%; inconclusive = between about -30% and that limit;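 note: parasites exposed to compound for two days anaerobically before the ATP read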
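Media and compound were dispensed first, then trophozoites at 100 cells/well; plates sat 48 hrs at 37 deg C without oxygen before ATP luminescence reagent was added and read after 15-30 min at room temperature.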
rTrxR1 inhibitor: qHTS Assay for Inhibitors of Mammalian Selenoprotein Thioredoxin Reductase 1 (TrxR1): qHTS; recombinant rTrxR1, NADPH fluorescence consumption, selenite substrate; AID 588453, 2011; Potency, µM (highest dose often 114 µM), without a hit: at the highest dose activity change, negative = inhibition, usual class: inhibitors; 390,000 compounds, 1% hits; Thioredoxin reductase 1, cytoplasmic (Rattus norvegicus), O89049; note: potency is the fitted concentration of half-maximal effect; nearly all actives have a fitted effect of over 65% in size
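Rat TrxR1 (90 nM in the dispensed reagent) was pre-reduced with 400 uM NADPH for 5 min at room temperature, then incubated with compound for 15 min. After 400 uM selenite was added, NADPH fluorescence (Ex 340/Em 450 nm) was followed for 8 min.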
KAT2A inh: qHTS Assay for Inhibitors of GCN5L2. AID 504327, 2011. Potency, µM (highest dose often 58.9 µM), for the others: at the highest dose activity change, negative = inhibition, most hits filed as inhibitors. Histone acetyltransferase KAT2A (Homo sapiens), Q92830. 390,000 compounds, 0.21% hits. GCN5L2 HAT assay, ThioGlo1 CoA-SH fluorescence; note: potency is the fitted concentration of half-maximal effect
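GCN5L2 (20 nM) in 50mM HEPES pH 7.5, 0.1mM EDTA, 0.01% Tween-20 preincubated 15 min with compounds at room temperature. Reaction started with H3(1-25) 75uM, acetyl-CoA 70uM, ThioGlo1 50uM; CoA-thiol fluorescence (Ex340/Em540) read at 0 and 20 min.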
Numbers without * were called inactive; [ ] = remark or other dose. Unless noted, calls come from the whole dose curve; as a rule, active = well fitted curve in the direction sought with a large enough effect; inconclusive = small, poorly fitted or top-dose-only effect, or another doubt; inactive = no such curve, though single readings can be large; an effect the other way counts as inactive or inconclusive. % is set by controls: 0 for no effect and ±100 for the full control effect.

Screening C=C(CCC12O[C@H](C(=O)O)[C@@](O)(C(=O)O)[C@](C(=O)O)(O1)[C@H](OC(=O)/C=C/[C@@H](C)C[C@@H](C)CC)[C@H]2O)[C@@H](OC(C)=O)[C@H](C)Cc1ccccc1 returned KAT2A inh 5.01µM*.
`CCc1nn2c(=O)cc(-c3ccncc3)nc2s1` gave Pin1 inh -1.1%.
Screening CC(C)N(CCC(=O)c1ccc2ccccc2c1)Cc1ccccc1 returned TrxR1 substrate 25.3%[57.1 µM], Pin1 inh inconclusive, Giardia kill 0.6, rTrxR1 inhibitor 3.16µM* and KAT2A inh inconclusive.
Screening Cc1nc2ccccc2n2c(O)c(CC(=O)O)cc12 returned GALK inhibitor 0.3%, TrxR1 substrate 33.6%, Pin1 inh inconclusive, Giardia kill 4.6, rTrxR1 inhibitor 35.5µM* and KAT2A inh -28.8%.
Screening Cc1noc(C)c1-c1nc(NCc2cccs2)c2ccccc2n1 returned KAT2A inh 22.4µM*.
Screening COc1ccc(C2Nc3cccc4cccc(c34)N2)cc1Br returned GALK inhibitor 3.9%, TrxR1 substrate 0.1%, Pin1 inh -2.0%, Giardia kill 0.8, rTrxR1 inhibitor inconclusive and KAT2A inh -9.7%.
`Cc1cc(Nc2ccc(F)cc2)nc(-n2nc(C)cc2C)n1` gave TrxR1 substrate 3.9%[57.1 µM], Pin1 inh -4.9%, rTrxR1 inhibitor 21.3%[57.1 µM] and KAT2A inh -8.8%.
Screening CC(=O)N(c1ccccc1C)C1CCCC1 returned GALK inhibitor 1.4%, TrxR1 substrate -1.9%, Pin1 inh 10.5%, Giardia kill 18.3, rTrxR1 inhibitor 0.4% and KAT2A inh -3.6%.
Cc1cc(S(=O)(=O)NCC(c2ccco2)S(=O)(=O)c2ccccc2)ccc1F (stereo not given) was read as TrxR1 substrate 0.4%[57.1 µM], Pin1 inh -9.2%, rTrxR1 inhibitor 11.4%[57.1 µM] and KAT2A inh -6.6%.
Screening CN(C)S(=O)(=O)c1ccc(C(=O)/C=C/c2cccnc2)cc1 returned GALK inhibitor 13.4%, TrxR1 substrate 3.4%[57.1 µM], Pin1 inh 3.9%, Giardia kill -6.4, rTrxR1 inhibitor 8.91µM* and KAT2A inh 0.3%.
`O=C(CCN1CCc2ccccc21)c1ccc2c(c1)OCCO2` gave GALK inhibitor -1.4%, TrxR1 substrate 14.6%[57.1 µM], Pin1 inh 0.3%, Giardia kill 9.6, rTrxR1 inhibitor inconclusive and KAT2A inh -0.8%.
CCc1ccc(NC(=O)Nc2ccccc2OCc2cc(=O)n3ccccc3n2)cc1 was read as TrxR1 substrate 5.2%[57.1 µM], Pin1 inh -1.7%, rTrxR1 inhibitor 39.0%[57.1 µM] and KAT2A inh -1.8%.
For CCc1ccc(N=c2c([N+](=O)[O-])nn(-c3ccccc3)n2O)cc1 the results were GALK inhibitor -2.4%, TrxR1 substrate -0.9%, Pin1 inh 3.1%, Giardia kill inconclusive, rTrxR1 inhibitor 1.5% and KAT2A inh -0.6%.
Screening COCc1cc(=O)[nH]c(SCCS(=O)(=O)c2ccc(C)cc2)n1 returned GALK inhibitor 1.4%, TrxR1 substrate 6.6%[57.1 µM], Pin1 inh 1.8%, Giardia kill 13.6, rTrxR1 inhibitor 1.0%[57.1 µM] and KAT2A inh -2.8%.
For Cc1ccc(N2CSC3=C(C#N)C(c4cccs4)CC(=O)N3C2)cc1 (stereo not given) the results were GALK inhibitor 2.5%, TrxR1 substrate -5.8%[57.1 µM], Pin1 inh 21.9%, Giardia kill -6.1, rTrxR1 inhibitor inconclusive and KAT2A inh inconclusive.
CCN1CCN(c2ccc(NC(=O)c3ccc([N+](=O)[O-])o3)cc2Cl)CC1 was read as GALK inhibitor -3.8%, TrxR1 substrate 3.5%[57.1 µM], Pin1 inh -0.4%, Giardia kill inconclusive, rTrxR1 inhibitor -1.1%[57.1 µM] and KAT2A inh -3.9%.
Screening CC(=O)Nc1ccc(S(=O)(=O)Nc2nc3ccccc3nc2Nc2ccc(C(=O)O)c(O)c2)cc1 returned TrxR1 substrate -22.7%, Giardia kill -8.8, rTrxR1 inhibitor 79.4µM* and KAT2A inh inconclusive.
CC(/C=N/NC(=O)Cc1cccn1C)=C\c1ccccc1 was read as GALK inhibitor 0.7%, TrxR1 substrate -6.8%, Pin1 inh 1.5%, Giardia kill -4.9, rTrxR1 inhibitor 50.1µM* and KAT2A inh -4.4%.
For Cc1ccnc(NC(=O)c2ccc(OCC3CCCO3)cc2)c1 (stereo not given) the results were TrxR1 substrate 0.8%[57.1 µM], Pin1 inh -9.9%, Giardia kill -84.5*, rTrxR1 inhibitor 3.5%[57.1 µM] and KAT2A inh -25.7%.
`O=C1N=C(N2CCOCC2)S/C1=C/c1ccc(-c2ccccc2Cl)o1` gave GALK inhibitor -0.4%, TrxR1 substrate -15.9%, Pin1 inh inconclusive, Giardia kill 8.9, rTrxR1 inhibitor -15.8% and KAT2A inh 3.9%.
Screening CC(=O)C1CCN(c2ncc(-c3ccc4c(c3)OCCCO4)s2)CC1 returned Pin1 inh 1.8%.
For COc1cccc(C2CC(=O)N3CN(C4CCCCC4)CSC3=C2C#N)c1 (stereo not given) the results were TrxR1 substrate -4.3%, Pin1 inh -6.8%, rTrxR1 inhibitor -8.0% and KAT2A inh inconclusive.
For C=CCOc1ccc(/C=C2\N=C(C)OC2=O)cc1OC the results were GALK inhibitor -0.8%, TrxR1 substrate 5.7%[57.1 µM], Pin1 inh -2.2%, Giardia kill -12.3, rTrxR1 inhibitor -46.1% and KAT2A inh -7.7%.
`Cc1ccc(C2=NN(C(=O)CCl)C(c3ccco3)C2)o1` (stereo not given) gave GALK inhibitor 13.1%, TrxR1 substrate 3.5%[57.1 µM], Pin1 inh 21.7%, Giardia kill 27.4, rTrxR1 inhibitor 22.4µM* and KAT2A inh -8.9%.
`O=C(O)C(S)[C@@H](S)C(=O)O` (stereo not given in full) gave KAT2A inh 7.08µM*.
Screening Cc1cc2c(s1)c1cnn(Cc3c(F)c(F)c(C(F)(F)F)c(F)c3F)c(=O)c1n2C returned Pin1 inh 1.0%.
Screening COc1ccc(-c2cc(C)no2)cc1S(=O)(=O)NCCc1ccco1 returned GALK inhibitor 5.2%, TrxR1 substrate -2.0%, Pin1 inh -1.0%, Giardia kill -11.4, rTrxR1 inhibitor -1.3% and KAT2A inh -7.0%.
